Measurements taken from ChEMBL document CHEMBL2218924, “A broad activity screen in support of a chemogenomic map for kinase signalling research and drug discovery” (Biochem J, 2013).

Key:
[1] = biological target: T1, Ephrin type-A receptor 3 (Homo sapiens) (UniProt P29320); settings: at 10 µM
T1 sequence (whole entry): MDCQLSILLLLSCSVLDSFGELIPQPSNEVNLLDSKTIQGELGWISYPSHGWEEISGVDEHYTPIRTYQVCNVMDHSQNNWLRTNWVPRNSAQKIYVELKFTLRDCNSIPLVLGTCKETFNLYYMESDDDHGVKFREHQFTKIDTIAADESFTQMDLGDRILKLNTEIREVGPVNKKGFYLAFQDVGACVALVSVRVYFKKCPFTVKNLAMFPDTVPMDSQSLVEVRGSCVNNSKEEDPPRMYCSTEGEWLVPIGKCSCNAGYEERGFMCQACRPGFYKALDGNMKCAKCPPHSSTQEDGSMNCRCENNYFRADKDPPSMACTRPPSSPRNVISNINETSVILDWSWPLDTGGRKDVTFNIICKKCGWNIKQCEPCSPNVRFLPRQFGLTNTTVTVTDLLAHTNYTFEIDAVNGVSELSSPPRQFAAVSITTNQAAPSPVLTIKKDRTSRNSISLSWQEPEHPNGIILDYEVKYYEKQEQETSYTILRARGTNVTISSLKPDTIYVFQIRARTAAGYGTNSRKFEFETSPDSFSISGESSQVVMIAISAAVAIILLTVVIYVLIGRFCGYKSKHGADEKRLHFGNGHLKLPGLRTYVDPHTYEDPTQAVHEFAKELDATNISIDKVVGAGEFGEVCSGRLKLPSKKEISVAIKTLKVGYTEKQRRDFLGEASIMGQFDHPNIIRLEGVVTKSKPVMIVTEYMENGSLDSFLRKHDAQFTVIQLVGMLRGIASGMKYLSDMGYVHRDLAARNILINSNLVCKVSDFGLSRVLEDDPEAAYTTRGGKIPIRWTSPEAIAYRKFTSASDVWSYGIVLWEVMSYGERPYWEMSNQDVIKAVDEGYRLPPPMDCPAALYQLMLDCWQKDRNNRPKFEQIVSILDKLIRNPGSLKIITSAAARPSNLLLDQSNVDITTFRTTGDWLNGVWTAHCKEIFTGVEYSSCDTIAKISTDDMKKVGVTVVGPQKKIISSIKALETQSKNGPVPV

[2] = biological target: T2, Ephrin type-A receptor 8 (Homo sapiens) (UniProt P29322); settings: at 1 µM
T2 sequence (whole entry): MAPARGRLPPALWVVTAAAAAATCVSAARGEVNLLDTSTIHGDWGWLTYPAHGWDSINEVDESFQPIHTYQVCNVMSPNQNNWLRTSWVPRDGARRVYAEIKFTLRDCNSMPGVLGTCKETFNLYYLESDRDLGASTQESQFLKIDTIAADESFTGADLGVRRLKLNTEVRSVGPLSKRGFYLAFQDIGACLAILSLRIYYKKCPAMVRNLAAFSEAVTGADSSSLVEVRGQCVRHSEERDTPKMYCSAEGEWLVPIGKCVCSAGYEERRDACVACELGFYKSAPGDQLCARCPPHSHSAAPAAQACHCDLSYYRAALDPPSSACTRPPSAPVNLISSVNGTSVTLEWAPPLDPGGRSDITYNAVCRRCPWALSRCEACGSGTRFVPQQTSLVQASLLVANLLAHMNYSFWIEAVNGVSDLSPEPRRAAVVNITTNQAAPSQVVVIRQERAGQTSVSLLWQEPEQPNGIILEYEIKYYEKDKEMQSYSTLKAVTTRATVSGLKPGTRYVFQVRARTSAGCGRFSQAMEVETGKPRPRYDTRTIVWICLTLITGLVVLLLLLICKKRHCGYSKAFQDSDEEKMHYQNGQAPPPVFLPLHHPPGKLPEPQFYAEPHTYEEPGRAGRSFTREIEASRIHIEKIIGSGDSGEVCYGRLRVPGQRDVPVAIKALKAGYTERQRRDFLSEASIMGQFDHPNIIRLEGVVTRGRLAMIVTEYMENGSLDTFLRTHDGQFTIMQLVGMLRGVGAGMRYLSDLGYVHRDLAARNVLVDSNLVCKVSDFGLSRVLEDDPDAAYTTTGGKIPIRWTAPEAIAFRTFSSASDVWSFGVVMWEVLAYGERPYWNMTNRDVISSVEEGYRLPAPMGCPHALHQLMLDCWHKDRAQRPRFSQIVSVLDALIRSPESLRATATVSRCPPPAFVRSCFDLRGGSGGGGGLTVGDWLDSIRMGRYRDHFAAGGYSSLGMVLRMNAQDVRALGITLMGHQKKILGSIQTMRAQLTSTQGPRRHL

[3] = biological target: T2, Ephrin type-A receptor 8 (Homo sapiens); settings: at 10 µM
[4] = biological target: T3, Ephrin type-B receptor 3 (Homo sapiens) (UniProt P54753); settings: at 1 µM
T3 sequence (whole entry): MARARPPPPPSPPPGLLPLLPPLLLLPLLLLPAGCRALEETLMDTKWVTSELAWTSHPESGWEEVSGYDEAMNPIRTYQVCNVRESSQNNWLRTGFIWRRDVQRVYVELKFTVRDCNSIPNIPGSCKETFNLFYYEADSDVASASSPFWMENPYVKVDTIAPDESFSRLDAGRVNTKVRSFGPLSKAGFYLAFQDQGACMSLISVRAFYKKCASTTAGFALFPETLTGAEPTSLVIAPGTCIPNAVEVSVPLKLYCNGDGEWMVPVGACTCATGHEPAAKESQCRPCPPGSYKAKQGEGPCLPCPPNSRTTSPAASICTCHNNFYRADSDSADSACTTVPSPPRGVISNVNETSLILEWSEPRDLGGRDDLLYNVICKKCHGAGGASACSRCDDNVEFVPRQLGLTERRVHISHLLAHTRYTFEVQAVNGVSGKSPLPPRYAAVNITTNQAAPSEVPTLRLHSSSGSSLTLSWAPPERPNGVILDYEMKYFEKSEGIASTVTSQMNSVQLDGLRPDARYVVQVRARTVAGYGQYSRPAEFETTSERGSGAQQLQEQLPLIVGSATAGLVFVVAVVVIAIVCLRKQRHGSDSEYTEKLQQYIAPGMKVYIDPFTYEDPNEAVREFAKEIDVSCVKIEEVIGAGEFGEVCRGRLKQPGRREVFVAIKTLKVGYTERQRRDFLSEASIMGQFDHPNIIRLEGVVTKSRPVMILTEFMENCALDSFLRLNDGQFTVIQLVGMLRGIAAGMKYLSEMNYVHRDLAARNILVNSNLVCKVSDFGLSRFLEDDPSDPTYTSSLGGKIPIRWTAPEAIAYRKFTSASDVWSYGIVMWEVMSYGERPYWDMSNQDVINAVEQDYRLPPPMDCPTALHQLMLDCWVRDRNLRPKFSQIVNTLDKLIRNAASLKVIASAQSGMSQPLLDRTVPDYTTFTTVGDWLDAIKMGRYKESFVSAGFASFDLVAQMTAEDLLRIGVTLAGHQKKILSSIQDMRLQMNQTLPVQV

[5] = biological target: T3, Ephrin type-B receptor 3 (Homo sapiens); settings: at 10 µM
[6] = biological target: T4, Ephrin type-B receptor 4 (Homo sapiens) (UniProt P54760); settings: at 1 µM
T4 sequence (whole entry): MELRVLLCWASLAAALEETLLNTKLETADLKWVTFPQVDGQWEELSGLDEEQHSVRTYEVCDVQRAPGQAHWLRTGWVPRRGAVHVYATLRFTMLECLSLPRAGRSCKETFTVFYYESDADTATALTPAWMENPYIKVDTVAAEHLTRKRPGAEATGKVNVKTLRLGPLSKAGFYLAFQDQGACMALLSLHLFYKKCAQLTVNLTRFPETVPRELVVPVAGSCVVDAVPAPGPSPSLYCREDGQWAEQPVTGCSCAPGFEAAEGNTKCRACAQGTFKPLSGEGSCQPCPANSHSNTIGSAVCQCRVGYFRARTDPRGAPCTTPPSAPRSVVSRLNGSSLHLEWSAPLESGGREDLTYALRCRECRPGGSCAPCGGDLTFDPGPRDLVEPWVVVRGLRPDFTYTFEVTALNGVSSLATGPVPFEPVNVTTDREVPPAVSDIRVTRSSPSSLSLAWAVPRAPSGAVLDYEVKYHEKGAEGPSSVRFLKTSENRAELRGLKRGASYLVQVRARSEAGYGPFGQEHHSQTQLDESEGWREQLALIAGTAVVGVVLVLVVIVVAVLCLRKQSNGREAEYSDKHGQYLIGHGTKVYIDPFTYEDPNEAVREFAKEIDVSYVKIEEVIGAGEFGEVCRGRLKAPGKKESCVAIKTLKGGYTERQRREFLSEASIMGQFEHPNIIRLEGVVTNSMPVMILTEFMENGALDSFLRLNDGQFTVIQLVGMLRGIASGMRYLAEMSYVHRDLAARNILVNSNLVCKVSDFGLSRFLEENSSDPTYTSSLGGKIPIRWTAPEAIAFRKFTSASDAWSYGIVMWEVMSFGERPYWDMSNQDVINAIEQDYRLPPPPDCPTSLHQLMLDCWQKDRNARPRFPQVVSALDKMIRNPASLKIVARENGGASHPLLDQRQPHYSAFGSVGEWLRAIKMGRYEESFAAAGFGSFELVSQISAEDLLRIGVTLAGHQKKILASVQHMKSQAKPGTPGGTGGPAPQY

[7] = biological target: T4, Ephrin type-B receptor 4 (Homo sapiens); settings: at 10 µM
[8] = biological target: Ephrin type-A receptor 7 (Homo sapiens) (UniProt Q15375); settings: at 1 µM
[9] = biological target: Ephrin type-A receptor 7 (Homo sapiens) (UniProt Q15375); settings: at 10 µM
[10] = biological target: T5, Ephrin type-B receptor 1 (Homo sapiens) (UniProt P54762); settings: at 1 µM
T5 sequence (whole entry): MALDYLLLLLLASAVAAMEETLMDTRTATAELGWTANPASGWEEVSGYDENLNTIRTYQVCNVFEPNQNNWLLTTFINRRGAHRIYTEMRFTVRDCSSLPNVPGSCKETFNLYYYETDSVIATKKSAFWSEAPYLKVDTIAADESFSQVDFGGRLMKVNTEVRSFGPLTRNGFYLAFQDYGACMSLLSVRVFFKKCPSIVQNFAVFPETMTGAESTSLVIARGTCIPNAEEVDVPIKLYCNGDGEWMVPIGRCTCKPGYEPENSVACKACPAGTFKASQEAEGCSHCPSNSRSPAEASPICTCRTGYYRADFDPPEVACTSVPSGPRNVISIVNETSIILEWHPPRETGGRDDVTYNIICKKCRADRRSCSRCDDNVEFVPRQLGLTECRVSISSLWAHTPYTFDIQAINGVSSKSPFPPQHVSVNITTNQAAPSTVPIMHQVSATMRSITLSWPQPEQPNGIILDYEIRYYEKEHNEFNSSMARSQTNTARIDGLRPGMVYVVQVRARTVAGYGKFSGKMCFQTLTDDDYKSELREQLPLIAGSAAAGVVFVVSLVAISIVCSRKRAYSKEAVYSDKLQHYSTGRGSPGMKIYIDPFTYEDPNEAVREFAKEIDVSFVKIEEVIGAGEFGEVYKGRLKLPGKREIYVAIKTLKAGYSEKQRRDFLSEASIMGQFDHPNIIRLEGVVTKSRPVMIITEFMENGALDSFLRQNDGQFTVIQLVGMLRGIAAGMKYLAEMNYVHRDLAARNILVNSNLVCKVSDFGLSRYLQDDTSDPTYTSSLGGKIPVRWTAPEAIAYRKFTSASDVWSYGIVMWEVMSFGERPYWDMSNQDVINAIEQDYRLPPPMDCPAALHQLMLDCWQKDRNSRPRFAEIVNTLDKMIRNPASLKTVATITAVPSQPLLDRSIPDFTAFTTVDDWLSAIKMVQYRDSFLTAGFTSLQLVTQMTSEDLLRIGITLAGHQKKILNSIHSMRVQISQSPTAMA

[11] = biological target: T5, Ephrin type-B receptor 1 (Homo sapiens); settings: at 10 µM
[12] = biological target: Receptor tyrosine-protein kinase erbB-4 (Homo sapiens) (UniProt Q15303); settings: at 10 µM
[13] = biological target: Focal adhesion kinase 1 (Homo sapiens) (UniProt Q05397); settings: at 1 µM
[14] = biological target: Ephrin type-A receptor 5 (Homo sapiens) (UniProt P54756); settings: at 1 µM
[15] = biological target: Ephrin type-A receptor 5 (Homo sapiens) (UniProt P54756); settings: at 10 µM

Receptor tyrosine-protein kinase erbB-4 (Homo sapiens), sequence (Q15303 whole entry): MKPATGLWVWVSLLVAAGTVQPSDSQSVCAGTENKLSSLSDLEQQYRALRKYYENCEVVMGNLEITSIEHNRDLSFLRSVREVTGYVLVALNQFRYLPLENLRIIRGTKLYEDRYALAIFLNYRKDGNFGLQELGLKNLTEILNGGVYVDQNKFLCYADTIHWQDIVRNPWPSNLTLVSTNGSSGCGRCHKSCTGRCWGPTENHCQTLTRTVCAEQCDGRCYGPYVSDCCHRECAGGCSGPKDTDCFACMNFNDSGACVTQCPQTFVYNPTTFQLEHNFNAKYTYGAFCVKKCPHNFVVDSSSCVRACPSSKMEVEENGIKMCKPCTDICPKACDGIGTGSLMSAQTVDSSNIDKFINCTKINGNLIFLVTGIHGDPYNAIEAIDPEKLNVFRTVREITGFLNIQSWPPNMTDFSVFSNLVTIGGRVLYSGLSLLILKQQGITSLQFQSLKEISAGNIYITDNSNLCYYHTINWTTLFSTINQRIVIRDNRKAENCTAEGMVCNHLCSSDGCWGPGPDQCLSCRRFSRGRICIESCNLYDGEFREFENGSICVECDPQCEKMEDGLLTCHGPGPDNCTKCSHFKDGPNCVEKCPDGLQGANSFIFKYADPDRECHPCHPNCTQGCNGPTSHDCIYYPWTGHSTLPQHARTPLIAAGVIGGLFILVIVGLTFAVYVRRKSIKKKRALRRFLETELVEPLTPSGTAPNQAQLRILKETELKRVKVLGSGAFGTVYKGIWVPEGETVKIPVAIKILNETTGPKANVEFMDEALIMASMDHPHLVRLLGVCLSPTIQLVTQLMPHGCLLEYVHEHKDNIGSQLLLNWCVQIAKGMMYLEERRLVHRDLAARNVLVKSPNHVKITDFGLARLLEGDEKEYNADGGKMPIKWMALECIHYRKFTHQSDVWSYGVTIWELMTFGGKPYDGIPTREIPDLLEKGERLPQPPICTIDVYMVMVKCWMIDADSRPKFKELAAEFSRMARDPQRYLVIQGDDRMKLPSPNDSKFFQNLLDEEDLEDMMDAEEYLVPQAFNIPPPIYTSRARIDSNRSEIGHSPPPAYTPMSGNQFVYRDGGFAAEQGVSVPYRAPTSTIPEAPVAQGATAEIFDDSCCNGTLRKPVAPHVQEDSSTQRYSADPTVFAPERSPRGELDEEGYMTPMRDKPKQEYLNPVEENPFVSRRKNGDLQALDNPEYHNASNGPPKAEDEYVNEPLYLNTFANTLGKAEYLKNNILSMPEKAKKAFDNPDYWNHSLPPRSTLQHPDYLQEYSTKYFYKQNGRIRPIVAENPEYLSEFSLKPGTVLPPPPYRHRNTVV
Focal adhesion kinase 1 (Homo sapiens), sequence (Q05397 2-1052 limits assumed): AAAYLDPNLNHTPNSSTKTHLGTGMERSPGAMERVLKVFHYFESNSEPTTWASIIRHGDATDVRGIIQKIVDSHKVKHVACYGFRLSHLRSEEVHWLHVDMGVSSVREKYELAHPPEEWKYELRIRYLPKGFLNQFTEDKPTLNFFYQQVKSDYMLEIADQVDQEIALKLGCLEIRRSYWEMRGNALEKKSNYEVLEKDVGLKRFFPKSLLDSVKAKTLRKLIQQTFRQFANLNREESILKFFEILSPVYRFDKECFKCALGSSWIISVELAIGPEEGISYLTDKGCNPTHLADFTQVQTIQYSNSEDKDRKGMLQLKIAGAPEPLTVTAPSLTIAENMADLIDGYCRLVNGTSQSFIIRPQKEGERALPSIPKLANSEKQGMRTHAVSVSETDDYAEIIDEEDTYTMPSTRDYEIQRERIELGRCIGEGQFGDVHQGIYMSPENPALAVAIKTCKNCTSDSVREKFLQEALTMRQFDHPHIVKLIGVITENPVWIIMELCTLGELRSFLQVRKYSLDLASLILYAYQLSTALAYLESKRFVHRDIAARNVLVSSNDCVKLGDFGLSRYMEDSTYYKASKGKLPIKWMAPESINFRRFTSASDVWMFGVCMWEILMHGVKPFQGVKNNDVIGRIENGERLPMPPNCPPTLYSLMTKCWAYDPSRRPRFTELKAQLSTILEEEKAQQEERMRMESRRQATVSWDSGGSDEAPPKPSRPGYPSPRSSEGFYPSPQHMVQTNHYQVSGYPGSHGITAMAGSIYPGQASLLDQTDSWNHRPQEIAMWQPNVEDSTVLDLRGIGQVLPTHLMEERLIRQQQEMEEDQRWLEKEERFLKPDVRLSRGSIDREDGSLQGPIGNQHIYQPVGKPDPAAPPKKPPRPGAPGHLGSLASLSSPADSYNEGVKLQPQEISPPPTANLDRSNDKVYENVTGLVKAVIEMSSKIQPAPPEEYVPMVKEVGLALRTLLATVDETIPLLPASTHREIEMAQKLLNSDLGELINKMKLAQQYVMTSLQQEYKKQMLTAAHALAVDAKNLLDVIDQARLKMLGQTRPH
Ephrin type-A receptor 7 (Homo sapiens), sequence (Q15375 28-998 limits assumed): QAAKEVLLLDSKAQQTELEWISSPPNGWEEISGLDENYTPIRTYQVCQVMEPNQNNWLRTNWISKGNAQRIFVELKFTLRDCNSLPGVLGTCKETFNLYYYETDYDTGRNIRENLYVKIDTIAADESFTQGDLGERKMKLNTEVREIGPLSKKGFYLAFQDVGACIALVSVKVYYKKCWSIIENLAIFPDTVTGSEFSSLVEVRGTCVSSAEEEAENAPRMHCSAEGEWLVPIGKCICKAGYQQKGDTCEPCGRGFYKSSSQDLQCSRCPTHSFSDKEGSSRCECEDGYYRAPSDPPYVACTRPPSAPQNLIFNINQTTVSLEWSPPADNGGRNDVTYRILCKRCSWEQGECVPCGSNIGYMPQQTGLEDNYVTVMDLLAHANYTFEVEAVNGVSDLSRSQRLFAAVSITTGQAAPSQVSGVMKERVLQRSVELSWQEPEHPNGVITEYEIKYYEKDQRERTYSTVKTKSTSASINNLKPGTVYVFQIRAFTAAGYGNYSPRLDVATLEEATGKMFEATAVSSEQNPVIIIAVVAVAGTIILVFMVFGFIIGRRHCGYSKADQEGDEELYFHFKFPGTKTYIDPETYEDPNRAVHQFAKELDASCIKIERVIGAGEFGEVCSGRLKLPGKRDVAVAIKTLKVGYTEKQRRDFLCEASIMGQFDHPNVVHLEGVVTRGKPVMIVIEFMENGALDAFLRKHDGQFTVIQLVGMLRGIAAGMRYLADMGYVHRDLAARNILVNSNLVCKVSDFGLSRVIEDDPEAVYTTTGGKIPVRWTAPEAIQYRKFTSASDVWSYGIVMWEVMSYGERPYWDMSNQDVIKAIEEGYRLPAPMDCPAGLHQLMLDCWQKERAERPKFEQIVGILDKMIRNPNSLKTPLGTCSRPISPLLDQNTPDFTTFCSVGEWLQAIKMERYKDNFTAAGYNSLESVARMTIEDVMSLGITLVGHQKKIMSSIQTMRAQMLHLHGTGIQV
Ephrin type-A receptor 5 (Homo sapiens), sequence (P54756 whole entry): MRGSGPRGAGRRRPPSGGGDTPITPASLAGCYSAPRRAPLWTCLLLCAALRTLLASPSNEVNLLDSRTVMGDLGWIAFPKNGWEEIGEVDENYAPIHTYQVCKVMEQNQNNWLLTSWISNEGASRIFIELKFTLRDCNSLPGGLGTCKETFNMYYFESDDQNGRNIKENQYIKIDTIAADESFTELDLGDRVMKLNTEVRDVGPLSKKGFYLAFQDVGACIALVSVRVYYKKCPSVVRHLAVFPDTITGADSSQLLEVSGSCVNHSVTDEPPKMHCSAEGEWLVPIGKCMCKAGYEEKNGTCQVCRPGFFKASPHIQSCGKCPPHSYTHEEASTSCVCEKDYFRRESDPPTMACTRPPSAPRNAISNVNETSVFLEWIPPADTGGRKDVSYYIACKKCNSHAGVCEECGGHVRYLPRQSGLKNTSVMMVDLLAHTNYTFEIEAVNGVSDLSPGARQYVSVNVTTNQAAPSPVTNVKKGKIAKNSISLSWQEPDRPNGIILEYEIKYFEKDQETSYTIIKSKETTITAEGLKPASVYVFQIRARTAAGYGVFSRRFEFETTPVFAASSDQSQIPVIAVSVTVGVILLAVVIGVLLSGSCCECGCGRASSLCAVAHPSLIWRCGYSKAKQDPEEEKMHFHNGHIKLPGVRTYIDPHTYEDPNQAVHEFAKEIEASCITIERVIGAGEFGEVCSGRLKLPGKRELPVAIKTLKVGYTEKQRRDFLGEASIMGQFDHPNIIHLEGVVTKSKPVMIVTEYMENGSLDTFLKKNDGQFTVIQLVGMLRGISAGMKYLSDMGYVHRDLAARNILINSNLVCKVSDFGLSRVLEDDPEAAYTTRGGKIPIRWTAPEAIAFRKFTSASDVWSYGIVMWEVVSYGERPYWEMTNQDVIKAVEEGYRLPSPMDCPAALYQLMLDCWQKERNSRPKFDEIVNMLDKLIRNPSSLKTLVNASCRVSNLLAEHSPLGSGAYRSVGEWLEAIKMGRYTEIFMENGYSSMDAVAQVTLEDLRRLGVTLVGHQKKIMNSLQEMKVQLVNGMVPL

O=C1NC(=O)C(c2cn(CCCO)c3ncccc23)=C1c1cnccn1
residual activity [1]: 92%
residual activity [2]: 99%
residual activity [3]: 94%
residual activity [4]: 94% (inactive)
residual activity [5]: 99%
residual activity [6]: 92%
residual activity [7]: 98%

O=C1NC(=O)C(c2c[nH]c3ccccc23)=C1c1c[nH]c2ccccc12
residual activity [8]: 99%
residual activity [9]: 67%
residual activity [10]: 83%
residual activity [11]: 39%
residual activity [7]: 82%
residual activity [12]: 73%
residual activity [13]: 122%

NC(=O)c1cccc(-c2cc(Nc3ccc(OC(F)(F)F)cc3)ncn2)c1
residual activity [13]: 147%

NCCNc1ncc(C(N)=O)c(Nc2cccc(C(F)(F)F)c2)n1
residual activity [14]: 102%
residual activity [15]: 74%
residual activity [9]: 72%
residual activity [4]: 113% (inactive)
residual activity [5]: 111%
residual activity [6]: 102%
residual activity [7]: 101%
residual activity [12]: 75%
residual activity [13]: 64%

CC(C)N(CCC(=O)c1ccc2ccccc2c1)Cc1ccccc1
residual activity [1]: 85%
residual activity [12]: 78%
